Consider 95 molecules from PubChem BioAssay AID1662 (Broad Institute, 2009).

Usually inhibition stands for the relative decrease from the control value, in per cent.

Molecules are shown by their SMILES. Among all 300,000 compounds or so, about 4,000 (1.3%) were called active. The full list was thinned out, with actives kept by preference. A number with no mark means an inactive call.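 Rule for the calls: active = mean replicate score, as percent of positive control median, at least 50; inconclusive = mean below 50 but one replicate at or above 50; inactive = mean and every replicate below 50.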

The nature of this assay: kanamycin survival loss of SKKanGAS strain – BacTiter-Glo luminescence, streptokinase expression inhibitor project, primary screen (AID 1662).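 Note: strain carries kanamycin resistance gene driven by streptokinase promoter and grows in 40 µg/ml kanamycin; loss of luminescence reflects streptokinase promoter inhibition or plain growth inhibition; 0% = median of DMSO wells and 100% = positive control at its reference dose.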 Conditions: S. pyogenes SKKanGAS, kanamycin growth, 6 h, at 7.5 µM, stronger effect = higher value.
As to `O=C(O)c1ccccc1CSc1nc2ccccc2s1`, the inhibition was 38.1%.

Consider `COc1ccc(/C=N/NC(=O)C2CC2)c(OC)c1OC`, for which the inhibition was 14.5%.

As for `Cc1ccc(Oc2nc(-c3ccccn3)nc3ccccc23)cc1`, the inhibition is 76.2% (active).

On to `COc1cccc2sc(NNC(=O)c3nc4ccccc4s3)nc12`, for which the inhibition was 92.6% (active).

Turning to `CCOC(=O)CSc1nnc(NC(=O)C2CC(=O)N(c3ccc(F)cc3)C2)s1` (stereo not given), the inhibition is 39.8%.

Regarding `Cc1nn2c(NCCN(C)C)c3c(nc2c1-c1ccccc1)CCC3`, the inhibition is 6.41%.

Turning to `COc1ccc(C(=O)NC2CC2)cc1OC1CCN(Cc2cnn(C)c2)CC1`, the inhibition is 7.48%.

As to `CC1(C)CC2CC(C)(CN2c2ncnc3ccc(Br)cc23)C1` (stereo not given), the inhibition is 18.3%.

As for `C[C@H]1[C@H]2c3nc4ccccc4n3C[C@H]1ON2C1CCCCC1`, the inhibition was -3.38%.

Take `CCOC(=O)c1cc2c(=O)n3ccccc3nc2n(CC(C)C)c1=NC(=O)c1c(-c2c(F)cccc2Cl)noc1C`: the inhibition was 18.2%.

On to `COc1cc(OC)c(OC)cc1CN1CCN(C(=O)c2cccc3ccccc23)CC1`, for which the inhibition is -1.09%.

On to `COc1ccc(C(CNC(=O)c2cccc(S(=O)(=O)Nc3ccccc3Cl)c2)N2CCOCC2)cc1` (stereo not given), for which the inhibition is 67.6% (active).

Regarding `Cc1ccc(-c2noc(CNC(=O)c3ccoc3C)n2)cc1`, the inhibition was 0.278%.

For the molecule `CCCCCCSc1nsc(N)n1`, the inhibition was 5.66%.

As for `CC(=O)Nc1ccc(NC(=O)C(C)n2c3ccccc3c3nc(=O)cc(C)n32)cc1` (stereo not given), the inhibition was 3.43%.

For `COC(=O)c1ccc(NC(=O)C23CC4CC(C2)CC(n2cnc(Cl)n2)(C4)C3)cc1`, the inhibition is -3.03%.

As for `CCOP(=O)(OCC)C(Nc1cccc(C)c1)c1ccc(F)cc1` (stereo not given), the inhibition was -2.54%.

Regarding `Cc1cccc(-n2c(SCC(N)=O)nc3c(c2=O)C2(CCCCC2)Cc2ccccc2-3)c1`, the inhibition was 13.1%.

As to `CCOc1ccc2nc(NC(=O)c3cc([N+](=O)[O-])ccc3N3CCOCC3)sc2c1`, the inhibition was 50.1% (active).

For the molecule `COc1cc2c(cc1OC)C(c1cccc([N+](=O)[O-])c1)=NCC2`, the inhibition was -3.25%.

Turning to `O=C(/C=C/c1cnc2ccccc2n1)NC1CCCCCC1`, the inhibition is 2.73%.

In the case of `Cn1nc(-c2ccccc2)c(CSc2cccc(Cl)c2)c1Cl`, the inhibition is 61.6% (active).

On to `CSc1c(SCc2ccccc2)cnn(Cc2ccccc2)c1=O`, for which the inhibition is 66.2% (active).

For `Cc1cc(C)cc(N(CCC#N)C(=O)CN2C(=O)NC3(CCCC3)C2=O)c1`, the inhibition is -1.7%.

Take `COc1cccc(/C=N/Nc2cc(C)nc(-c3ccccc3O)n2)c1O`: the inhibition was 64.5% (active).

With `O=C(N/N=C/c1cccc([N+](=O)[O-])c1)c1ccncc1`, the inhibition is 1.34%.

Turning to `COc1c(O)cc2oc(-c3ccc(O)c(O)c3)cc(=O)c2c1O`, the inhibition was 3.54%.

Consider `Cc1nc2c(-c3ccccc3)c(C)[nH]n2c(=O)c1Cl`, for which the inhibition was 18.8%.

As to `COc1cccc(N(C(=O)c2snc(C(N)=O)c2N)C(C(=O)NCC2CCCO2)c2c[nH]c3ccccc23)c1` (stereo not given), the inhibition is 3.94%.

On to `O=C(CN1C(=O)/C(=C\c2ccccc2F)SC1=S)Nc1nc2ccccc2s1`, for which the inhibition is 94.2% (active).

`O=C(CCN1C(=O)[C@@H]2Cc3ccccc3CN2C1=O)NCc1ccccc1`: the inhibition was -1.78%.

On to `COc1cc(OC)c(/C=N/NC(=O)c2ccc([N+](=O)[O-])cc2)cc1Br`, for which the inhibition is -10.8%.

As for `O=C(Nc1ccc(S(=O)(=O)Nc2ncccn2)cc1)C12CC3CC(CC(C3)C1)C2`, the inhibition was 7.21%.

Regarding `O=C(Nc1nnc(C2COc3ccccc3O2)o1)c1ccc(F)cc1` (stereo not given), the inhibition was 103% (active).

For `Cc1cccn2c(CNCC(C)Oc3cccnc3)c(C(=O)N3CCOCC3)nc12` (stereo not given), the inhibition was -4.82%.

On to `CCOc1cc(-c2cc(-c3ccc(OC)cc3)nc(N)c2C#N)ccc1O`, for which the inhibition was 30.5%.

On to `O=C(COC(=O)c1ccc(Oc2ccccc2)cc1)Nc1nnc(-c2ccccc2)o1`, for which the inhibition was 79.8% (active).

For `COc1ccccc1/C=N\Nc1cc(C)nc(-n2nc(C)cc2C)n1`, the inhibition is 101% (active).

Turning to `CSc1ccc(S(=O)(=O)Nc2cccc(F)c2)cc1`, the inhibition was 7.04%.

Consider `CC(C)(C)NC(=O)C(=O)NN=C1CCCCCCC1`, for which the inhibition is -3.09%.

Consider `O=c1[nH][nH]c(C(F)(F)F)c1C=NCc1ccccc1Cl`, for which the inhibition is -1.93%.

For the molecule `Cc1ccc2c(c1)-c1c(ssc1=S)C(C)(C)N2C(=O)CN1C(=O)c2ccccc2C1=O`, the inhibition is 24.3%.

For `Cc1ccc(C(=O)Nc2nc(N)n(-c3ccccc3)n2)cc1`, the inhibition was 5.73%.

On to `CCCCCCOc1ccc(OC(=O)c2cccnc2)cc1`, for which the inhibition was -1.41%.

Regarding `Oc1ccccc1C=NC1CCCCC1N=Cc1ccccc1O` (stereo not given), the inhibition is -8.77%.

As for `Cc1cc(N=Nc2ccc3ccccc3c2)ccc1O`, the inhibition was 81.9% (active).

In the case of `C[C@H]1CC[C@]2(O[C@@H](CCO)C[C@@H](O)[C@@H]2O)O1`, the inhibition was -3.21%.

With `O=C(Nc1cccc(Cl)c1)c1cncn1-c1ccc(F)cc1`, the inhibition is -0.257%.

Consider `COc1ccccc1C1C(C(N)=O)=C(C)Nc2nc(CCCO)nn21` (stereo not given), for which the inhibition was -3.27%.

As to `COc1ccc2[nH]c3c(=O)n(Cc4ccco4)cnc3c2c1`, the inhibition is 17.1%.

In the case of `O=c1cc(C(F)(F)F)[nH]c(=O)n1C1CCCCC1`, the inhibition is 11.3%.

For the molecule `Cc1nc(COc2cc3oc(=O)cc(C)c3cc2Cl)cs1`, the inhibition is -7.93%.

Take `Cc1cc(C)c(NC(=O)C[N+](C)(C)CC(O)COc2cccc3ccccc23)c(C)c1` (stereo not given): the inhibition was 29%.

Turning to `O=C(CN1C(=O)NC2(CCCC2)C1=O)NCC1CCCO1` (stereo not given), the inhibition was -1.73%.

In the case of `CC(OC(=O)c1ccc2noc(-c3ccccc3)c2c1)C(N)=O` (stereo not given), the inhibition was 6.64%.

Consider `O=C(NCc1ccncc1)C1CCCN(S(=O)(=O)c2ccc(Br)cc2)C1` (stereo not given), for which the inhibition was 3.53%.

For the molecule `CC(C)CC1(C(=O)NCc2ccccn2)C=CCN1C(=O)c1ccccc1` (stereo not given), the inhibition is -5.95%.

With `COc1cccc(NS(=O)(=O)c2ccc(-c3coc(C)n3)cc2)c1`, the inhibition is 2.27%.

On to `Cc1[nH]n(-c2ccc(Cl)cc2)c(=O)c1/C=N/n1c(C)nc2ccccc2c1=O`, for which the inhibition is 69.1% (active).

In the case of `COc1cccc(/C=N/Nc2ncc(C(F)(F)F)cc2Cl)c1O`, the inhibition is 95.9% (active).

For the molecule `O=C(COC(=O)c1ccccc1SCC(=O)N1CCCC1)Nc1ccccc1OC(F)F`, the inhibition is 34%.

Regarding `CC(C)(C)NC(=O)CN(C(=O)c1ccc(Cl)nc1)c1cccc2ccccc12`, the inhibition is -17.5%.

Take `COc1ccc(-c2n[nH]c(C)c2-c2ccccc2OC)c(O)c1`: the inhibition was 1.39%.

For the molecule `CN(C)CCn1c2c(c(SCC(=O)NCc3ccccc3)nc1=O)CCC2`, the inhibition was -2.81%.

For the molecule `CN(C(=O)CN1C(=O)NC(C)(CCc2ccccc2)C1=O)c1ccccc1` (stereo not given), the inhibition is -1.34%.

On to `Cc1ccc(C2(c3ccc(C)cc3)NC(=O)N(Cc3c(C)noc3C)C2=O)cc1`, for which the inhibition is 4.44%.

Consider `CCOC(=O)c1cnc(-n2nc(C)cc2C)nc1NNc1cc(C)nc(-c2ccccc2)n1`, for which the inhibition is 101% (active).

As for `CS(=O)(=O)c1ccc2nnn(OCC(=O)Nc3cccc(C#N)c3)c2c1`, the inhibition is -3.98%.

As to `CS(=O)(=O)c1ccc(Cl)c(NC(=O)Nc2ccccc2)c1`, the inhibition was -0.376%.

In the case of `O=C(COC(=O)c1ccccc1Br)Nc1nnc(-c2ccccc2)o1`, the inhibition is 72.3% (active).

For the molecule `CCOC(=O)C(C)n1cnc2sc(C)c(C)c2c1=O` (stereo not given), the inhibition is 2.1%.

As to `CCOc1cc(N2CCOCC2)c(OCC)cc1NC(=O)C1=NN(c2cccc(C)c2)C(=O)CC1`, the inhibition is 54% (active).

In the case of `Oc1ccc(/C=N/Nc2ccc(C(F)(F)F)cn2)cc1O`, the inhibition was -9.78%.

As to `CC(C)(C)NC(=O)c1cccc(NC(=O)Cc2ccc(Br)cc2)c1`, the inhibition is 0.415%.

Take `O=C1NC(=Nc2ccc(Cl)cc2)SC1Cc1cccc(Cl)c1Cl` (stereo not given): the inhibition is 61.1% (active).

Consider `O=C(NCC(=O)N1CCN(c2ccccc2O)CC1)c1ccc2ccccc2c1`, for which the inhibition is 11.7%.

For the molecule `CC[N+]1(CC)CC2=Cc3ccccc3CC2C1` (stereo not given), the inhibition was 5.88%.

As for `COC(=O)c1ccc(Oc2nc(Nc3ccc(F)cc3)nc(N3CCCC3)n2)cc1`, the inhibition was 18.8%.

For `Cc1ccc(C(=O)O)cc1NC(=O)c1ccc(Cn2nc(C)c(Cl)c2C)o1`, the inhibition was 5.19%.

`COc1ccccc1CCNC(=O)c1c(C)nn(CC(C)C)c1Cl`: the inhibition is -0.777%.

As to `Cc1ccc(OCc2n[nH]c(=S)n2-c2ccc(C)cc2)cc1`, the inhibition is -0.726%.

For the molecule `O=C1NN(c2ccccc2)C(=O)/C1=C/c1ccc(-c2cccc(C(=O)O)c2)o1`, the inhibition is -2.46%.

As for `Cc1ccc(S(=O)(=O)Nc2nc(C)cc(N/N=C/c3ccc(O)cc3)n2)cc1`, the inhibition was -2.8%.

For the molecule `O=C(Nc1ccccc1F)c1ccccc1-c1ccc(C(F)(F)F)cc1`, the inhibition was -10.9%.

With `CCC(C)C(=O)Nc1cc([N+](=O)[O-])ccc1Cl` (stereo not given), the inhibition is -5.67%.

As to `CS(=O)(=O)N(Cc1ccccc1Cl)c1ccc(C(=O)NCc2cccnc2)cc1`, the inhibition was -5.28%.

Regarding `O=C(Nc1ccc2nc3n(c(=O)c2c1)CCCCC3)c1ccccc1Cl`, the inhibition was -2.99%.

With `CN(C)CCNC(=O)c1[nH]nc2c1CCc1ccccc1-2`, the inhibition is -5.17%.

In the case of `CCOC(=O)c1[nH]cnc1C(=O)Nc1ccccc1C`, the inhibition is 10.7%.

For `CCOC(=O)c1ccc(-c2ccc(C(=O)Nc3cccnc3)o2)cc1`, the inhibition was 3.97%.

For the molecule `CCC(=O)c1ccc(OCC(=O)Nc2ccc3nc(C)sc3c2)cc1`, the inhibition is -10.4%.

As for `CCCCCC(O)c1cccc(OCc2ccc3ccccc3n2)c1` (stereo not given), the inhibition is 15.6%.

As to `CC1CCCN(S(=O)(=O)c2ccc(C(=O)Nc3nnc(-c4ccncc4)o3)cc2)C1` (stereo not given), the inhibition is 20.4%.

For `CCOc1ccc(-c2n[nH]c(C)c2-c2ccccn2)c(O)c1`, the inhibition is -4.57%.

Take `O=C1c2ccccc2C(=O)C1c1ccccc1F`: the inhibition was 0.629%.
